Screens as filed in PubChem BioAssay.
PfHsp90 set2 – inhibits growth of yeast expressing Plasmodium falciparum Hsp90 | S. cerevisiae expressing PfHsp90, BacTiter-Glo ATP, 48 h; yeast lacking PDR1 and PDR3 efflux regulators | inhibition, % at 9.4 µM | 310,000 tested, 0.32% active | AID 504621;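 active = every replicate shows inhibition above about 80%, whatever the replicate mean, limit read from the data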;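 also: 0% = DMSO neutral controls and 100% = 20 µM radicicol positive controls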
SIRT5 inh – inhibitors of human sirtuin-5 desuccinylase; Purified SirT5, succinyl-peptide AMC, trypsin-coupled fluorescence; inhibition, % at 15 µM; 330,000 tested, 1.1% active; AID 652115; in the data active = inhibition above about 15%
NSD2 HMT inh – NSD2 (human) methyltransferase inhibition; O96028; NSD2 peptide methylation, AlphaScreen, 120 min; inhibition, % at 12.5 µM; 310,000 tested, 0.54% active; AID 743445; in the data active = inhibition above about 50%
ARNT TACC3 PPI – disrupts binding between human ARNT and TACC3; inhibition, % at 9.99 µM; AlphaScreen His-ARNT PAS-B/GST-TACC3 binding, luminescence; TACC3 fragment carries E629A point mutation; 390,000 tested, 0.66% active;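 active = mean inhibition of replicates at least 50% and at least half of replicates each reaching 50%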;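 also: 0% = complete ARNT plus TACC3 wells and 100% = ARNT alone without TACC3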
CASP6 VEID inh – caspase-6 (human) enzyme inhibition | purified caspase-6, Z-VEID-R110 cleavage fluorescence | inhibition, % at 12.5 µM | 350,000 tested, 0.53% active | AID 686996;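 active = mean inhibition across replicates at least about 35%, with every replicate also reaching that limit, limit read from the data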;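 also: 0% = median of neutral control wells and 100% = no fluorescence left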
Target sequence (P55212 24-179 limits assumed): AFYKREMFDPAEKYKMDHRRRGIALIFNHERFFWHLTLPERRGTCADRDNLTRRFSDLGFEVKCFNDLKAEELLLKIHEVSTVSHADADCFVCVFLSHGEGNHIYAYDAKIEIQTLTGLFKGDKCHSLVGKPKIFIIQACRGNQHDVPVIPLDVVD
Target sequence (P55212 194-293 limits assumed): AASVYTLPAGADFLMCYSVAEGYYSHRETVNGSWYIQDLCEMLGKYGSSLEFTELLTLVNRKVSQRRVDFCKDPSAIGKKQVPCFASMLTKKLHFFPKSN
Numbers without * were called inactive; · = not tested or not shown. Hits are enriched below; roughly 2.1% of the tested compounds scored in any of these assays.

SMILES | PfHsp90 set2 | SIRT5 inh | NSD2 HMT inh | ARNT TACC3 PPI | CASP6 VEID inh
CCOC(=O)/C(=C/c1ccc(OC(=O)c2ccccc2)cc1)C(C)=O | 106* | · | 3 | -1 | ·
O=C(NCC1CCCO1)C(c1cccs1)N(Cc1cccs1)C(=O)c1ccc(-c2ccccc2)[nH]1 (centres undefined) | -14 | 0 | 1 | 13 | 4
C[C@@H]1CN([C@@H](C)CO)C(=O)c2cc(C#Cc3ccccn3)cnc2O[C@@H]1CN(C)Cc1ccncc1 | · | 2 | · | -2 | -2
C[C@@H]1CN([C@H](C)CO)C(=O)c2cc(NC(=O)Nc3ccc(F)cc3)ccc2O[C@@H]1CN(C)Cc1ccc(Oc2ccccc2)cc1 | · | 12 | · | 24 | 1
COc1ccc(CN(C)C[C@H]2Oc3c(NS(=O)(=O)c4cccs4)cccc3C(=O)N([C@H](C)CO)C[C@H]2C)cc1 | · | -2 | · | -10 | -1
Oc1ccccc1/C=N/NC(=S)NC1CC2C=CC1C2 (centres undefined) | -46 | -1 | 1 | 64* | -2
CCOCCCNC(=O)C(c1ccc(Cl)cc1)N(Cc1cccs1)C(=O)c1ccccn1 (centres undefined) | · | 18* | -7 | -5 | 2
C[C@@H]1CCCCO[C@@H](CN(C)C(=O)c2ccccc2)[C@H](C)CN([C@H](C)CO)C(=O)c2cc(NS(=O)(=O)c3ccc(F)cc3)ccc2O1 | · | 3 | · | 2 | 2
O=S(=O)(c1ccccc1)N1CCCCN2[C@H](C1)[C@H](c1ccc(C#CC3CCCC3)cc1)[C@@H]2CO | · | 19* | · | 4 | 0
Cc1ccc(S(=O)(=O)/N=C2/NC(=O)/C(=C\c3ccco3)S2)cc1 | 26 | · | 17 | · | ·
CCCCNC(=O)c1ccc2c(c1)ncn2C1CCCC1 | -1 | · | 0 | -2 | ·
O=C1/C(=C/c2ccco2)CCC1C1CCCC1 (centres undefined) | -13 | 11 | 3 | -3 | 1
Cc1ccc(S(=O)(=O)N(C)C[C@@H]2Oc3cc(C#Cc4ccncc4)ccc3S(=O)(=O)N([C@@H](C)CO)C[C@H]2C)cc1 | · | 15* | · | 30 | 2
O=C(CN1C(=O)NC2(CCCc3ccccc32)C1=O)NC1CCCCC1 (centres undefined) | -20 | 16* | 1 | 0 | 0
Cc1ccc(-c2cc(-c3ccc(F)cc3)c(C#N)c(N)n2)o1 | 120* | -3 | 9 | · | 5
COc1cccc(S(=O)(=O)N(C)C[C@@H]2Oc3cc(C4=CCCCC4)ccc3S(=O)(=O)N([C@@H](C)CO)C[C@H]2C)c1 | · | 22* | · | 25 | 0
C[C@H](CO)N1C[C@H](C)[C@H](CN(C)C(=O)Cc2ccccc2)Oc2cc(C3=CCCCC3)ccc2S1(=O)=O | · | 15* | · | -9 | -2
O=C(CN1C(=O)COc2ccccc21)Nc1ccccc1F | -8 | 1 | -2 | -2 | -1
O=C(/C=C/c1ccccc1)Nc1cccc(S(=O)(=O)Nc2ccccc2F)c1 | -5 | 25* | -1 | -3 | -4
c1coc(-c2nc3ccccc3nc2-c2ccco2)c1 | -11 | -13 | · | 14 | 69*
CC1=CN2C(=N)/C(=C/c3ccco3)C(=O)N=C2S1 | -41 | -3 | 19 | -4 | 5
CO[C@H]1CN(C)C(=O)c2cc(NC(=O)C3CCC3)ccc2OC[C@@H](C)N(Cc2cccnc2)C[C@H]1C | · | 0 | · | -13 | -4
c1ccc(-c2csc(Nc3cccnc3)n2)nc1 | -1 | · | -3 | 45* | ·
CCOC(=O)c1ccc(NC(=O)O[C@H]2[C@H](OC(=O)Nc3ccccc3)[C@@H](OC(=O)Nc3ccccc3)[C@@H](OC)O[C@@H]2CO)cc1 | · | 20* | · | 20 | 3
COc1ccc(NC(=O)N2CCCCN3[C@H](CO)[C@@H](c4ccc(C5=CCCCC5)cc4)[C@H]3C2)cc1 | · | -5 | · | 22 | -1
SMILES | PfHsp90 set2 | SIRT5 inh | NSD2 HMT inh | ARNT TACC3 PPI | CASP6 VEID inh
C[C@H]1CN([C@@H](C)CO)C(=O)c2cc(C#CCN(C)C)cnc2O[C@H]1CN(C)C(=O)NC1CCCCC1 | · | -1 | · | 0 | -2
Cc1noc(C)c1S(=O)(=O)N(C)C[C@H]1Oc2ccc(NC(=O)CCN3CCOCC3)cc2CC(=O)N([C@@H](C)CO)C[C@H]1C | · | -3 | · | · | -1
O=C(O)C1CSC(c2ccco2)N1 (centres undefined) | -24 | 16* | 38 | 12 | 86*
O=C(C[C@H]1CC[C@@H]2[C@H](COC[C@@H](O)CN2S(=O)(=O)c2cccc(Cl)c2)O1)NC1CCCC1 | · | 4 | · | 13 | -2
Cc1nnc(N2C(=O)c3oc4ccccc4c(=O)c3C2c2ccco2)s1 (centres undefined) | 13 | · | · | -5 | 38*
COc1cccc(NC(=O)N2C[C@H](O)COC[C@@H]3O[C@@H](CC(=O)NCc4ccccc4F)CC[C@H]32)c1 | · | · | · | 5 | ·
CCC(=O)N1CC[C@@H]2[C@H](CO)Nc3ccc(C#Cc4ccc(OC)cc4)cc3[C@@H]21 | · | 17* | · | -6 | -5
CC(C)NC(=O)Nc1ccc2c(c1)CC(=O)N([C@@H](C)CO)C[C@@H](C)[C@@H](CN(C)C(=O)Nc1ccc(F)cc1)O2 | · | -2 | · | -12 | 2
O=C(Nc1ccc(Cl)c([N+](=O)[O-])c1)c1ccco1 | -9 | -7 | 1 | 20 | 3
